PubChem BioAssay (NCI)
The panel holds about 83,000 compounds, 20% with a hit somewhere; the sample as a whole holds those more often.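 48-hour exposure, single concentration, 96-well plates; percent growth endpoint where 0 means no net growth. Active: below 10.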 The source made the active and inactive calls.

Assays:
Assay in all cases: NCI-60 one-dose screen, 48 h (100 = growth as untreated, 0 = no growth, -100 = all killed)
Conditions in all cases: 10 µM
[1] = test system: SK-MEL-2 melanoma
[2] = test system: EKVX NSCLC
[3] = test system: SN12C renal
[4] = test system: UO-31 renal
[5] = test system: TK-10 renal
[6] = test system: ACHN renal
[7] = test system: CAKI-1 renal
[8] = test system: A498 renal
[9] = test system: CCRF-CEM leukemia
[10] = test system: MOLT-4 leukemia

Measured: growth

CN(C)c1ccc(/C=C/c2nc3ccccc3c(=O)n2CC(=O)Nc2ccc(Cl)cc2)cc1
inactive: [1] 94.9% | [2] 80% | [3] 76.4% | [4] 87.4% | [5] 83.1% | [6] 43.3% | [7] 53.1% | [8] 76.1% | [9] 88.6% | [10] 74.7%

O=C(NO)c1ccc(-c2nc3ccc4[nH]ncc4c3c3c2CCCC3)cc1
inactive: [5] 20.2%
active: [1] -89.7% | [2] -19.4% | [3] -13.8% | [4] -15.8% | [6] 2.16% | [7] -0.924% | [8] -49.1% | [9] 5.08% | [10] 3.76%

CS(=O)(=O)Nc1ccc(-c2ccc3c(c2)ncn3-c2ccc(NC(=O)Nc3ccc(Cl)c(C(F)(F)F)c3)cc2)cc1
active: [1] -83% | [2] -60.3% | [3] -68.7% | [4] -65.1% | [5] -6.45% | [6] -63.7% | [7] -55.2% | [8] -85.9% | [9] -31.7% | [10] -36.8%

COc1ccccc1[C@H]1C(C(=O)c2ccc(Cl)cc2)C2(N[C@@H]1c1ccccc1)C(=O)Nc1ccc(Cl)cc12 (stereo not given in full)
active: [1] -76.2% | [2] 8.9% | [3] -66.3% | [4] 6.99% | [6] 3.8% | [7] 8.2% | [9] 5.19% | [10] -21.1%
inactive: [5] 31.4% | [8] 13.1%

N#Cc1c(-c2ccc(F)cc2)nc(SCc2ccc([N+](=O)[O-])cc2)nc1N1CCOCC1
inactive: [1] 87.4% | [2] 39.3% | [3] 74.6% | [4] 50.9% | [5] 84.2% | [6] 51% | [7] 35.9% | [8] 64.4% | [9] 77.2% | [10] 73.7%

Nc1nnc(-c2c[nH]c3ccc(F)cc23)c(-c2c[nH]c3ncccc23)n1
inactive: [1] 93.7% | [2] 65.1% | [3] 46.9% | [4] 37.9% | [5] 82.9% | [6] 51.6% | [7] 33.9% | [8] 104% | [9] 61.6% | [10] 48.8%

O=C1NC(=NC23CC4CC(CC(C4)C2)C3)N/C1=C\c1ccc2ncsc2c1
active: [1] -23.3% | [2] -0.13% | [3] 8.93% | [4] 2.14% | [6] 3.03% | [7] 5.17% | [8] -11.3% | [9] 9.69% | [10] -5.73%
inactive: [5] 17.8%

CCOc1ccc2ncc(C#Cc3cncc(C(=O)Nc4ccc(CN5CCN(C)CC5)c(C(F)(F)F)c4)c3)n2n1
inactive: [7] 30.4% | [8] 15.9%
active: [1] -75.7% | [2] -65.8% | [3] -82.9% | [4] -65.8% | [5] -66.5% | [6] -87% | [9] 7.96% | [10] -8.54%

O=c1oc2ccccc2cc1-c1csc(N=Nc2c(O)[nH]c3ccc(Br)cc23)n1
inactive: [1] 60.3% | [2] 73.7% | [3] 85.3% | [4] 82.7% | [5] 86.8% | [6] 48.8% | [7] 84.5% | [8] 54.1% | [9] 99.8% | [10] 103%

Cc1cc(=O)oc2cc(OCCCCOc3ccc(/C=C/C(=O)Nc4ccc(F)c(Cl)c4)cc3)ccc12
inactive: [1] 117% | [2] 96.4% | [3] 96.4% | [4] 86.1% | [5] 112% | [6] 107% | [7] 96% | [8] 108% | [9] 92.7% | [10] 93.5%

COc1ccc(-c2c(N)c(=O)n(C)c3ccccc23)cc1
inactive: [1] 77.4% | [2] 52.4% | [3] 52.8% | [4] 29.7% | [5] 118% | [6] 59.4% | [7] 62.1% | [8] 110% | [9] 54.6% | [10] 37.3%

COc1ccc(C2N(c3ccc(Br)cc3)N=C(C(C)=O)N2[C@H]2[C@H](OC(C)=O)O[C@H](COC(C)=O)[C@@H](OC(C)=O)[C@@H]2OC(C)=O)cc1 (stereo not given in full)
inactive: [1] 77.9% | [2] 59.4% | [3] 79.7% | [4] 44.5% | [5] 68.9% | [6] 61.1% | [7] 70.8% | [8] 61.3% | [9] 78.8% | [10] 54.6%

Cc1ccc2nc(COc3ccc(C(=O)NNC(=S)NC(=O)c4ccccc4)cc3)[nH]c2c1
inactive: [1] 68.9% | [2] 51.6% | [3] 58.1% | [4] 18.6% | [5] 67.8% | [6] 23.6% | [7] 26.8% | [8] 97.3% | [9] 51.5% | [10] 52.6%

O/N=C(\CSc1nnc(-c2c[nH]c3ccccc23)n1-c1ccccc1)c1ccc(Br)cc1
inactive: [8] 62.2%
active: [1] -66.3% | [2] -63.3% | [3] -77.2% | [4] 3.58% | [5] -82.8% | [6] -83.5% | [7] -94.3% | [9] -6.14% | [10] -19.2%

O=C(CNc1nc(-c2ccccc2)cs1)Nc1ccc(Cl)cc1
active: [1] -84.1% | [2] -95.3% | [3] -97.2% | [4] -99.8% | [5] -93.9% | [6] -100% | [7] -82.4% | [8] -93.4% | [10] -26.5%
inactive: [9] 12.3%

N#Cc1ccc(-c2nn(-c3ccc(C(=O)O)cc3)cc2CNc2cc(Cl)cc(C(F)(F)F)c2)cc1
inactive: [2] 22.8% | [3] 18.4% | [4] 25% | [5] 63.5% | [6] 17.3% | [7] 20.8% | [8] 39.8%
active: [1] 8.11% | [9] 5.2% | [10] 6.25%

O=c1[nH]c2ccccc2cc1CSc1ccc(Nc2nccc(-c3ccc4ccccc4c3)n2)cc1
inactive: [1] 96.5% | [2] 68.1% | [3] 54.1% | [4] 93.7% | [5] 78.8% | [6] 79.5% | [7] 72.6% | [8] 82% | [9] 79.9% | [10] 75.1%

Nc1nc2c(F)c(F)c(F)c(F)c2s1
inactive: [1] 106% | [2] 46.1% | [3] 113% | [4] 91% | [5] 101% | [6] 114% | [7] 85.7% | [8] 114% | [9] 106% | [10] 105%

Cc1ccc(CSc2nc(-c3ccc(F)cc3)c(C#N)c(=O)[nH]2)cc1
inactive: [1] 103% | [2] 99.6% | [3] 102% | [4] 96.2% | [5] 93.5% | [6] 100% | [7] 92.5% | [8] 99.3% | [9] 94.7% | [10] 88.4%

O=C(Nc1cccc(C(F)(F)F)c1)c1cncc(C#Cc2cnc3cccnn23)c1
inactive: [1] 61.1% | [2] 54.7% | [3] 35.5% | [4] 30.4% | [5] 97.8% | [6] 55.2% | [7] 71.8% | [8] 171% | [9] 16.5% | [10] 24.3%

COc1ccc(-c2ccc(/C=N/NC(=O)c3[nH]c4ccc(Br)cc4c3-c3ccccc3)s2)cc1
inactive: [1] 106% | [2] 110% | [3] 74.9% | [4] 86.4% | [5] 127% | [6] 106% | [7] 94.8% | [8] 131% | [9] 88% | [10] 87.6%

COc1ccc(NC(=O)Cn2c(/C=C/c3ccc(N(C)C)cc3)nc3ccccc3c2=O)cc1
active: [4] 2.65% | [6] -2.17%
inactive: [1] 76.4% | [2] 71.2% | [3] 24% | [5] 62.8% | [7] 18.9% | [8] 56.5% | [9] 90.9% | [10] 85.3%

CCOC(=O)c1sc(N/N=C(\C)c2ccc3c(c2)Nc2ccccc2S3)nc1C
inactive: [1] 10.7% | [2] 26.1% | [3] 51.3% | [4] 29.4% | [5] 36.8% | [6] 16.9% | [7] 32.2% | [8] 30.6% | [9] 32.4% | [10] 14.8%

C=C(c1ccc(OC)c(N)c1)c1cc(C)nc2ccccc12
inactive: [2] 21.5% | [4] 21.4% | [5] 78.1% | [6] 24.5% | [7] 27.1% | [8] 118% | [10] 12.5%
active: [1] -23.7% | [3] 6.5% | [9] 5.19%

O=c1c2ccccc2nc(COc2ccccc2)n1/N=C/c1ccc(F)cc1
inactive: [1] 94.5% | [2] 92.1% | [3] 86.5% | [4] 84.4% | [5] 105% | [6] 91.1% | [7] 94.3% | [8] 106% | [9] 86.2% | [10] 72.9%

Nc1nc(-c2ccccc2)cs1
inactive: [1] 61.6% | [2] 32% | [3] 68.2% | [4] 29% | [5] 83.5% | [6] 59.5% | [7] 69.9% | [8] 94.7% | [9] 43.3% | [10] 35.1%

COc1cccc(COc2ccc(/C=C3\Oc4cc(O)ccc4C3=O)cc2)c1
active: [4] -64.7% | [5] 2.68% | [6] -32.1% | [7] -23%
inactive: [1] 87% | [2] 70.9% | [3] 66.1% | [8] 131% | [9] 74.9% | [10] 52.1%
